From PubChem BioAssay
Shown are actives, neighbours in structure and some others; about 0.57% of the full set was active somewhere.
IMPase Li cell: IMPase inhibition in cells with lithium potentiation | CHO-M1 cells, IP1 TR-FRET (IP-One), carbachol + lithium | Potency, µM (highest dose often 59.4 µM), inactives show at the highest dose activity, negative = IMPase inhibition, hits mostly inhibitors | hit rate 0.35% among 210,000 | AID 1457;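 further: IP1 builds up when IMPase is blocked and the TR-FRET signal falls; potency means the concentration at half of the fitted maximal effect; plate controls were basal vehicle for no effect and high inhibitor control for full effect; nearly all actives have a fitted effect of over 50% in size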
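Lithium-sensitised IP1 accumulation assay; M1-expressing CHO cells treated 30 min at 37C with compound. Competitive antibody detection by time-resolved FRET followed a 10 min room-temperature lysis step.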
12-hLO inh: 12-hLO (ALOX12) enzyme inhibition; AID 1452; Potency, µM (top dose mostly 57.1 µM), for the others: top-dose activity change, negative = inhibition, usual class: inhibitors; hit rate 0.12% among 150,000; purified 12-hLO, xylenol orange hydroperoxide absorbance; further: potency means the concentration at half of the fitted maximal effect; nearly all actives have a fitted effect of over 55% in size
Target sequence (P18054 whole entry, looked up): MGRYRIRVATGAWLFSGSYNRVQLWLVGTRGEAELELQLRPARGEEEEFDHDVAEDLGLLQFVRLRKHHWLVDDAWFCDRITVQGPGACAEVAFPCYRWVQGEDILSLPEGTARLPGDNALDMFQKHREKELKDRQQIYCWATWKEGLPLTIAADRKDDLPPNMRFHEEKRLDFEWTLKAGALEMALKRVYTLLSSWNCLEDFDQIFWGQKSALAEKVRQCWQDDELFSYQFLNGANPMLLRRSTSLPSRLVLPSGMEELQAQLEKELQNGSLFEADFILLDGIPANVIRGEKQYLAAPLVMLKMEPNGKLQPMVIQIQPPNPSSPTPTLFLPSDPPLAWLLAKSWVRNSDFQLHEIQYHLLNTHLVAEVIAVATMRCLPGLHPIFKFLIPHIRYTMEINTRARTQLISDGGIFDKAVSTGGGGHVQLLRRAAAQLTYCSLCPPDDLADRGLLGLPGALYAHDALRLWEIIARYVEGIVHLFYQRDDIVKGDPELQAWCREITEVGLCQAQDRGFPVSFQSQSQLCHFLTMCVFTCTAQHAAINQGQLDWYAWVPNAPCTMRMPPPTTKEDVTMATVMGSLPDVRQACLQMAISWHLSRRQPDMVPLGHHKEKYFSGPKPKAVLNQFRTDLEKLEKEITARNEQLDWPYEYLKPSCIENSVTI
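Purified human 12hLO (150 nM), preincubated 15 min with compound, then 40 uM arachidonic acid for 30 min, room temperature, Hepes pH 7.0 with 0.01% Triton X-100. Hydroperoxide detected by ferrous iron/xylenol orange; 573/405 nm absorbance ratio gives reaction progress.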
IMPase inh: membrane-permeable compound that blocks inositol monophosphatase; 120,000 tested, under 10 active; P97697; CHO-M1 cells, IP1 accumulation, HTRF TR-FRET ratio; inhibition (IP1 accumulation), % at 46.1 µM; active means well fitted curve in the direction sought with a large enough effect in the signal ratio, not every such curve was filed as active; inconclusive means small, poorly fitted or top-dose-only effect, or a change in a side signal; inactive means no such curve, though single readings can be large or run the other way; the % refers to the signal ratio;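 further: cells stimulated with carbachol in lithium chloride buffer; plate controls were DMSO basal wells for no effect and reference inhibitor wells for full effect; higher means more IMPase inhibition seen as more IP1 and lower FRET ratio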
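Cellular IMPase inhibition is scored as a rise in cytosolic IP1, detected by competitive TR-FRET between d2-labelled IP1 and a europium anti-IP1 antibody. M1-expressing CHO cells were stimulated with carbachol for 30 min at 37C, with lithium (50 mM LiCl) present in the buffer.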
15-hLO-2 inh: inhibitors of human 15-lipoxygenase 2 (ALOX15B). O15296. purified 15hLO-2, xylenol orange hydroperoxide absorbance. Potency, µM (top dose mostly 57.1 µM), inactives show at the top dose activity change, negative = inhibition, actives largely listed as inhibitors. hit rate 0.56% among 110,000; further: potency means the concentration at half of the fitted maximal effect; nearly all actives have a fitted effect of over 60% in size
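Purified human 15hLO-2 (50 nM final) preincubated with compounds 15 min at room temperature in 25 mM Hepes pH 7.5, 0.01% Triton X-100, then 45 uM arachidonic acid added for 90 min; hydroperoxide detected via ferrous/xylenol orange, 573/405 nm absorbance ratio.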
* marks the source's active call; other numbers are inactive results; [ ] = dose if it differs, or a comment. Unless noted, the call rests on the fitted dose curve; in most records, active means well fitted curve in the direction sought with a large enough effect; inconclusive means small, poorly fitted or top-dose-only effect, or another doubt; inactive means no such curve, though single readings can be large; an effect the other way counts as inactive or inconclusive. Unless noted, on the % scale 0 is the no-effect control and ±100 the full control effect.

`COc1cccc(NC(=O)CSc2nc3c(c(-c4ccco4)c2C#N)CCCC3)c1` gave IMPase Li cell 11µM*, 12-hLO inh 5%, IMPase inh 3 and 15-hLO-2 inh -19%.
O=C(O)CCCC[C@H]1CCSS1 was read as 12-hLO inh -6%, IMPase inh -2 and 15-hLO-2 inh 5%.
`Cc1ccc(NC(=S)NCCc2c[nH]c3ccccc23)cc1` gave IMPase Li cell 3%[38.3 µM], 12-hLO inh inconclusive, IMPase inh 4 and 15-hLO-2 inh 25µM*.
O=C(NC(=S)Nc1ccccc1N1CCCC1)c1ccc(-c2cccc([N+](=O)[O-])c2)o1 was read as IMPase Li cell 4%[38.3 µM], 12-hLO inh inconclusive, IMPase inh -1 and 15-hLO-2 inh 7.9µM*.
Screening CCOc1ccc(C(=O)NC(=S)Nc2ccc(NC(=O)CC)cc2)cc1[N+](=O)[O-] returned IMPase Li cell 3% and 12-hLO inh -18%.
For N#CC1=C2SCN(c3ccccc3)CN2C(=O)CC1c1cccs1 (stereo unspecified) the results were IMPase Li cell 28µM*, 12-hLO inh inconclusive, IMPase inh -14 and 15-hLO-2 inh 13µM*.
CC(C)OC(=O)CNc1n[nH]c(=S)[nH]c1=O was read as IMPase Li cell 11µM*.
For Cc1ccc(C)c(N(CC(=O)Nc2ccc(-c3nc4ccc(C)cc4s3)cc2)S(C)(=O)=O)c1 the results were IMPase Li cell -16% and 12-hLO inh 0%.
For CCCOc1ccc(C(CC(=O)O)NC(=O)c2sc3ccccc3c2Cl)cc1 (stereo unspecified) the results were IMPase Li cell 3.2µM*.
`Cn1c(=S)[nH]c2c(c1=O)C(C)(C)Cc1ccccc1-2` gave IMPase Li cell 1.4µM*.
`N=C(N)c1ccc(/C=C\c2ccc(C(=N)N)cc2)cc1` gave IMPase Li cell 5%, 12-hLO inh -3%[11.4 µM] and 15-hLO-2 inh 33%[11.4 µM].
CCOC(=O)c1c2ccc(OCC(=O)NN)cc2n2ccccc12 was read as IMPase Li cell 2%.
For CN(C)c1ccc(N/C=C/C(=O)c2ccco2)cc1 the results were IMPase Li cell 68%[38.3 µM], 12-hLO inh -15%, IMPase inh 32 and 15-hLO-2 inh 25µM*.
CS(=O)(=O)N(CC(=O)O)c1ccccc1 was read as 12-hLO inh 0%.
`Cn1c(=O)c(-c2ccc(F)cc2)nc2cnc(Oc3ccccc3)nc21` gave IMPase Li cell 7.9µM*, 12-hLO inh -4% and 15-hLO-2 inh -8%.
`N=c1c(C(=O)NC2CCCC2)cc2c(=O)n3ccccc3nc2n1C1CCCC1` gave IMPase Li cell -6%[38.3 µM], 12-hLO inh 32µM*, IMPase inh 5 and 15-hLO-2 inh -16%.
CCOc1cc(C2C(C(=O)c3ccco3)=C(O)C(=O)N2CCc2ccccc2)ccc1O (stereo unspecified) was read as IMPase Li cell 2%[38.3 µM], 12-hLO inh -10%, IMPase inh 8 and 15-hLO-2 inh -18%.
Screening Cc1nnc(SCC2=C(C(=O)O)N3C(=O)[C@@H](NC(=O)Cn4cnnn4)[C@@H]3SC2)s1 returned IMPase Li cell -2%, 12-hLO inh -6%[25.6 µM], IMPase inh 0[20.6 µM] and 15-hLO-2 inh 10%[25.6 µM].
`N#Cc1c(-c2ccccc2)nc(-c2ccccc2)[nH]c1=O` gave IMPase Li cell 3.5µM*, 12-hLO inh -2%, IMPase inh -11 and 15-hLO-2 inh -3%.
For COC(=O)CNc1n[nH]c(=S)[nH]c1=O the results were IMPase Li cell 11µM*, 12-hLO inh -2%, IMPase inh inconclusive and 15-hLO-2 inh 2%.
`O=C(NC1(O)C(=O)c2ccccc2C1=O)c1ccccc1` gave IMPase Li cell 23%[38.3 µM], 12-hLO inh -26%, IMPase inh 4 and 15-hLO-2 inh 25µM*.
`CN1CCC[C@H](C(=O)OCC(=O)[C@]2(O)CC[C@@H]3[C@H]4CCC5=CC(=O)CC[C@@]5(C)[C@H]4[C@@H](O)C[C@]32C)C1` gave IMPase Li cell 20%, 12-hLO inh 6%[11.4 µM] and 15-hLO-2 inh -3%[11.4 µM].
For CCC(C)C1NC(=O)C(CCNCS(=O)(=O)O)NC(=O)C(NC(=O)C(CCNCS(=O)(=O)O)NC(=O)C(NC(=O)C(CCNCS(=O)(=O)O)NC(=O)CCCCC(C)C)C(C)O)CCNC(=O)C(C(C)O)NC(=O)C(CCNCS(=O)(=O)O)NC(=O)C(CCNCS(=O)(=O)O)NC(=O)C(C(C)CC)NC1=O (stereo unspecified) the results were IMPase Li cell -3%, 12-hLO inh inconclusive and 15-hLO-2 inh 4µM*.
Screening CCCCc1nc2c(c3c1C[C@H](C)OC3)CN(C(=O)Nc1cccc(C#N)c1)CC2 returned IMPase Li cell 6% and 12-hLO inh 2%[11.4 µM].
For N#Cc1cc2c(nc1SCc1ccccc1)CCCC2 the results were IMPase Li cell 16µM* and 12-hLO inh -1%.
O=C(Nc1ccncc1)c1cc(-c2ccccn2)nc2ccccc12 was read as IMPase Li cell 3%.
For O=[N+]([O-])c1cc(C(F)(F)F)ccc1NCCNC(=S)Nc1ccc(Cl)cc1 the results were IMPase Li cell 23%[38.3 µM], 12-hLO inh inconclusive, IMPase inh 5 and 15-hLO-2 inh 32µM*.
CCOC(=O)c1ccc(COC(=O)c2ccc3c(c2)-c2ccccc2C3=O)cc1 was read as IMPase Li cell 25%[38.3 µM], 12-hLO inh 6%, IMPase inh -5 and 15-hLO-2 inh 9%.
Screening CC(/C=C1\N=C(SCc2ccccc2Cl)SC1=O)=C\c1ccccc1 returned IMPase Li cell 3%[38.3 µM], 12-hLO inh -6%, IMPase inh -5 and 15-hLO-2 inh 25µM*.
CCOC(=O)Cn1c(=NC(=O)CN2C(=O)CCC2=O)sc2cc(S(N)(=O)=O)ccc21 was read as IMPase Li cell -6% and 12-hLO inh -1%.
For COc1cc2c(cc1OC)-c1cc3nc4ccccc4nc3n1C(C)(C)C2 the results were IMPase Li cell 5%, 12-hLO inh -22%, IMPase inh -7 and 15-hLO-2 inh 25µM*.
CCCCc1nc2c(c3c1C[C@H](C)OC3)CN(C(=O)Nc1ccc(OC)cc1)CC2 was read as IMPase Li cell 6% and 12-hLO inh 1%[11.4 µM].
`Cc1cc(Cc2cc(C)c(N)cc2N)c(N)cc1N` gave IMPase Li cell 9%, 12-hLO inh 3%[11.4 µM] and 15-hLO-2 inh -2%[11.4 µM].
For COc1ccc(OC)c(N=c2ssnc2Cl)c1 the results were IMPase Li cell -1%[38.3 µM], 12-hLO inh 8.9µM*, IMPase inh 2 and 15-hLO-2 inh 25µM*.
`O=c1ccn([C@@H]2O[C@@H](COP(=O)(O)OP(=O)(O)O)[C@H](O)[C@@H]2O)c(=O)[nH]1` gave 12-hLO inh -7%, IMPase inh 3 and 15-hLO-2 inh -8%.
For COc1cccc(CNc2ccc(N3CCCCC3)cc2)c1OC the results were IMPase Li cell 60%[38.3 µM], 12-hLO inh -22%, IMPase inh 4 and 15-hLO-2 inh 25µM*.
`COc1cc([N+](=O)[O-])cc2sc(NC(=O)C3CC3)nc12` gave IMPase Li cell 22µM*.
`CCOc1ccc(C2C(C(=O)c3ccco3)=C(O)C(=O)N2Cc2cccnc2)cc1OC` (stereo unspecified) gave IMPase Li cell 11µM*, 12-hLO inh -13%, IMPase inh -17 and 15-hLO-2 inh -7%.
